# High-throughput results (PubChem)
# KDM5B inh – KDM5B demethylase inhibition | KDM5B demethylase, FDH-coupled NADH fluorescence (FDH is formaldehyde dehydrogenase) | Potency, µM (series often up to 57.7 µM), usual class: inhibitors | Q9UGL1 | AID 1347165 | 220,000 tested, 2.6% active; active = well fitted inhibition curve with a large enough effect; note: 0% is about no effect; nearly all actives have a fitted effect of over 70% in size
# Target sequence (Q9UGL1 whole entry, looked up): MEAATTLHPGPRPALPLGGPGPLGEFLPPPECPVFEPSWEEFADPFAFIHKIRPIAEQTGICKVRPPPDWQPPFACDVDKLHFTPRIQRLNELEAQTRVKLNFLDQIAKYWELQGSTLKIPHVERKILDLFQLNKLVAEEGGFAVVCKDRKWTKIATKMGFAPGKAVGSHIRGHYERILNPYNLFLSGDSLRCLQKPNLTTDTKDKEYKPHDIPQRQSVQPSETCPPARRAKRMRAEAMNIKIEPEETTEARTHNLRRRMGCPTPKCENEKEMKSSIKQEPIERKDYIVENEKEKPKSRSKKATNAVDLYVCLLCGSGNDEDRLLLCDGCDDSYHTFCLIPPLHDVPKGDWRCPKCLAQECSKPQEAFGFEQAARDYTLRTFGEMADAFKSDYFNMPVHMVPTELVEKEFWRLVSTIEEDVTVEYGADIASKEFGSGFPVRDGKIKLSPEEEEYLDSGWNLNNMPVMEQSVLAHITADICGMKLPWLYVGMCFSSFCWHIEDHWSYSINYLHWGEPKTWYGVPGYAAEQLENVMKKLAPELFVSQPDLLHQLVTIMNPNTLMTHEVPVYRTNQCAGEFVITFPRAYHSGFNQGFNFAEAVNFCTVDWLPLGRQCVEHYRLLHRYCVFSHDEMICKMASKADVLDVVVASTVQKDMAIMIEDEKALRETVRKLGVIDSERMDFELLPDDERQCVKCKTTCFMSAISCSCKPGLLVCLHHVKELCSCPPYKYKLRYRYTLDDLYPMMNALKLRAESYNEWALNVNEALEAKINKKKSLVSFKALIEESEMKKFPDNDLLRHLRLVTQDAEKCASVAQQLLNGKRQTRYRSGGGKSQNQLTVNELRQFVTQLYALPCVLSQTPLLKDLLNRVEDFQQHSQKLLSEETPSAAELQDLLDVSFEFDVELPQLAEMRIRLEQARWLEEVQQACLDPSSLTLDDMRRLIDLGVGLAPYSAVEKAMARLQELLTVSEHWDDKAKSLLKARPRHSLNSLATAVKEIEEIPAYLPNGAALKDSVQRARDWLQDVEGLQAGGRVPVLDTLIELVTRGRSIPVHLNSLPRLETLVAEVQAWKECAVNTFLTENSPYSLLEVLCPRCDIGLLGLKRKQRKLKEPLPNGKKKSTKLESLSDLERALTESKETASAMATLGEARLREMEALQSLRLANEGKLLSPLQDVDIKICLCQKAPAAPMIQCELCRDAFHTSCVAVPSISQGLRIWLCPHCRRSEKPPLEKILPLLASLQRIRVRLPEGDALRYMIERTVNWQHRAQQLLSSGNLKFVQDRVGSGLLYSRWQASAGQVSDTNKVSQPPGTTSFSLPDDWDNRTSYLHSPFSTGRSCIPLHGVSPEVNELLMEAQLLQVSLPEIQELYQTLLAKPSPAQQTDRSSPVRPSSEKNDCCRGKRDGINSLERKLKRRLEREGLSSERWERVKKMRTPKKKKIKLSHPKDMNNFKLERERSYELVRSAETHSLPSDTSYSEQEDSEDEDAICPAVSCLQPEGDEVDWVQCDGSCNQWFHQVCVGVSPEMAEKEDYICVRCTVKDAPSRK
#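 Coupled FDH/NAD⁺ fluorescence readout. KDM5BΔAP 200 nM final; compound titration, 10 min RT preincubation; substrate mix 12.5 µM H3K4me3, 25 µM 2-OG, 50 µM Fe(II), 100 µM ascorbate, 0.25 mM NAD⁺, 0.25 U/mL FDH; ΔRFU over 30 min.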
# Active calls of the source: *; i = inactive. This excerpt belongs to a sample that is enriched for hits. Potency is the fitted concentration of half-maximal effect.
SMILES,KDM5B inh
CCOCCOC(=O)c1nc2ccccc2nc1NCCc1ccc(OC)c(OC)c1,i
O=C(OCC(=O)N1CCCCCC1)c1ccc(S(=O)(=O)NCc2ccco2)cc1,i
CCC1Oc2ccc(NC(=O)C(C)C)cc2CN(Cc2ccccc2F)C1=O (centres undefined),i
O=C(CCCOC(=O)c1cc2ccccc2[nH]1)c1ccccc1,i
Cc1ccccc1OCc1nnc(SCc2c(Cl)cccc2Cl)n1C,i
COCC(=O)N[C@H]1C[C@@H]2C(=O)N[C@H]3CCN(C(=O)c4cccn4C)[C@@H]3C(=O)N2C1,i
CCCCCCN1CCCC12Cc1ccccc1CNC2=O (centres undefined),i
CC(C)(C)C1CCC(NC(=O)c2ccncc2)CC1 (centres undefined),i
O=C(NCC1Cn2cccc2CN1Cc1ccccc1)C1CC1 (centres undefined),28µM*
CNC(=O)[C@@H]1CN(C(=O)c2cnc[nH]2)C[C@H]1COC,i
Cc1nn(-c2ccc(F)cc2)c(Oc2cccc(F)c2)c1CCC(=O)N1CCSCC1,i
CCc1nc(-c2c3n(c(=O)n(CC(=O)NCc4ccc(C)cc4)c2=O)CCCC3)no1,i
Nc1ncnc2sc3c(c12)CCN(C(=O)c1ccccc1)C3,i
CN1CCCN(C(=O)CCC[C@@H]2[C@H]3CCCN4CCC[C@@H](CN2C)[C@@H]34)CC1,i
CCc1ccc(N2CC(c3noc(-c4ccsc4)n3)CC2=O)cc1 (centres undefined),i
Cc1noc(-c2cccs2)c1C(=O)NC(C)c1ccccc1 (centres undefined),25µM*
O=C1c2cnc(-c3ccccc3)nc2OCCN1Cc1ccc(F)cc1F,i
Cc1ccc(CC(=O)C(C#N)C(=O)Nc2ccccc2Cl)cc1 (centres undefined),i
CCCNC(=O)NCCc1noc(-c2cccnc2)n1,i
COc1cc(NC(=O)CCc2c(C)c3ccc(C)cc3oc2=O)cc(OC)c1,i
COc1ccc(-c2ccc3c(n2)c(=O)ncn3CC2CC2)cc1OC,i
CCN1CC(CN(C)C(=O)c2nn(Cc3ccccc3)c(=O)c3ccccc23)Oc2ccccc21 (centres undefined),i
Cc1cc(C)c(CNC(=O)c2nc(-c3cccnc3)cc3[nH]ccc23)c(=O)[nH]1,i
OCC1(Cc2ccccc2F)CCCN(c2nccc(C(F)(F)F)n2)C1 (centres undefined),25µM*
CCc1nnsc1C(=O)N(C)Cc1cccc(Cl)c1Cl,i
SMILES,KDM5B inh
Cn1cc(-c2ccc(F)c(Cl)c2)c2nc(CN3CC[S+](=O)([O-])CC3)cn2c1=O,i
COCCN1CCOc2nc(-c3cc(F)ccc3OC)ncc2C1=O,32µM*
CCN(CC)CCCN(C)C(=O)Cn1nc(Cc2ccncc2)c2ccccc2c1=O,i
Cc1ccsc1-c1[nH]nc2ncc(-c3ccc(F)cc3)nc12,i
CCCCS(=O)(=O)N[C@@H]1CN(c2ncccn2)C[C@H]1CN(C)C,32µM*
N[C@@H]1CC[C@@H]1NC(=O)c1cnc(-c2cccnc2)nc1,i
COc1ccc(OC)c(CNC(=O)c2cnc(N(C)C)nc2)c1,i
COc1ccc(C(=O)N2CC(Oc3ccccc3-c3nc(-c4ccccc4)no3)C2)cc1,25µM*
COc1cccc(CNC(=O)c2cnc3c(-c4ccc(F)cc4)c(C)nn3c2C)c1,i
O=C(NCCCN1CCCC1=O)c1cc2cc(Cl)ccc2[nH]1,i
Fc1ccc(Cc2nc3nccc(-c4ccncc4)n3n2)cc1,i
Cc1ccc(C)c(S(=O)(=O)c2nnn3c2nc(N2CCCCC2)c2ccccc23)c1,i
COc1cc(/C=C(/C#N)c2ccccn2)cc(Cl)c1OC(F)F,i
CCCN1CCC2(CCN([S+](=O)([O-])c3c(C)noc3C)CC2)Oc2ccccc21,i
Cc1ccc(C)c(N=Cc2ccc(N(C)C)cc2)c1,i
O[C@@H]1C[C@@H](c2nc(-c3ccccc3)no2)N(Cc2ncc[nH]2)C1,i
CC(C)NC(=O)N[C@H]1CCN2C(=O)c3cc(-c4ccc(Cl)cc4)ccc3NC(=O)[C@H]12,32µM*
Nc1ccccc1C1CC1,i
CN(Cc1ccccc1NC(=O)Cc1ccc(C(F)(F)F)cc1)C1CCCCC1,i
O=C1COc2ccc(-c3ccccc3)nc2CN1Cc1ccc(F)cc1,i
O=C(NC1CCN(c2cc(-c3ccccc3)[nH]n2)C1)c1ccccc1 (centres undefined),i
O=C1CC2(CCN(Cc3ccsc3)CC2)Oc2ccccc21,35µM*
COc1ccc(Nc2nc(N3CCN(c4ccccc4)CC3)c3cnn(C)c3n2)c(OC)c1,i
Brc1ccccc1CNCc1ccc(Cn2cncn2)cc1,i
COCCCNC(=O)c1cn2ccnc(-c3ccc(OC)cc3)c2n1,25µM*
